Reference: PubChem BioAssay (NCATS)
Records with an inconclusive call do not appear. Active and inactive are the calls of the source. Calls come from the whole dose curve; as a rule, active = well fitted inhibition curve with a large enough effect in the main read-out, with a control signal flat (not every such curve was filed as active); inconclusive = small, poorly fitted or top-dose-only effect, or effect the other way, or a change in a side signal; inactive = no such curve, though single readings can be large or run the other way.

Test: Nrf2 qHTS screen for inhibitors: Validation (AID 493153);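 for activity change, negative = inhibition: A549 cells with ARE-driven firefly luciferase reporter reporting Nrf2 activity; % of control where 0% means no effect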
Settings: A549 ARE-Fluc reporter, 18-24 h; Potency: luciferase luminescence; viability change: measured here: cytotoxicity max response; luciferase luminescence, at 46.1 µM (top of the series); activity change, negative = inhibition: at the top concentration
From the text: NIH Molecular Libraries Probe Production Network [MLPCN] NIH Chemical Genomics Center [NCGC] MLPCN Grant: R03-MH092170-01 Assay Provider: Shyam Biswal, Johns Hopkins University Assay Overview: Nrf2 is a transcription factor that maintains cellular redox homoestasis and protects cells from xenobiotics. Nrf2 binds to the antioxidant response element (ARE) to induce gene expression of a broad spectrum of genes that encode for antioxidants. […] Finding a small molecule that act as an inhibitor of Nrf2 function would represent a novel therapeutic target that could lead to improvement in survival of patients undergoing chemo- and/or radio- therapy. 1. Shibata, T., et al., Genetic Alteration of Keap1 Confers Constitutive Nrf2 Activation and Resistance to Chemotherapy in Gallbladder Cancer. Gastroenterology, 2008. 2. Sjoblom, T., et al., The consensus coding sequences of human breast and colorectal cancers. Science, 2006. 314(5797): p. 268-74.
Assay Protocol Summary: A concentration-response assay was performed with A549 ARE_Fluc cells which are suspended in 5% FBS OPTI-MEM. Five uL were dispensed into 1536-well white TC-treated plate using the Kalypsys dispenser to achieve a density of 5000 cells/well in all columns except column 1. The plate is incubated at 37deg C at 5% CO2 for 2 hours before 23 nL of compounds are added with the Kalypsys pin tool equipped with a 1,536-pin array containing 10-nL slotted pins (FP1S10, 0.457-mm diameter, 50.8 mm long; V&P Scientific). The control compounds Budesonide and Staurosporine are both added at a concentration of 2mM and Budesonide is also added as a 1:10 titration, starting at 200uM, to achieve dose-response. After an 18-24 hour incubation at 37deg C at 5% CO2, 5ul of medium is added to column 1. Afterwards 1ul of 5x of CellTiter-Fluor (Promega) is added to every well. The plate is then incubated at 37deg C at 5% CO2 for 30 minutes before they are read on the ViewLux (Perkin Elmer) for a fluorescent read Ex=405(10)/Em=525(10) for a 3 second exposure, 2x binning, and high gain. Then 3 uL of 3x BugLite is dispensed into all wells and the plate is incubated at ambient room temperature for 15 minutes. Afterwards another ViewLux read is performed using the clear filter to get a luminescent read with the settings of 40 second exposure, 2x binning, and high gain. Cytotoxicity is assessed through the first fluorescent read and then biochemical activity against Nrf2 is measured in the luminescent read.
Potency is the fitted concentration of half-maximal effect.

SMILES | activity change, negative = inhibition | viability change | Potency
c1ccc2nc(C3=NCCN3)ccc2c1 | -4.89% (inactive) | 1.31% | –
C[N+](C)(C)CC=O | 3.68% (inactive) | 2.93% | –
N[C@@H](CCCC(=O)O)C(=O)O | 3.68% (inactive) | 7.86% | –
C=CC1(C)CC(=O)C2(O)C(C)(O1)C(OC(C)=O)C(O)C1C(C)(C)CCC(O)C12C (stereo not given) | -17.8% (inactive) | 4.77% | –
CN1CC(O)C(O)C(O)C1CO (stereo not given) | -5.7% (inactive) | 2.46% | –
Cc1ccc([N+](=O)[O-])cc1S(=O)(=O)N(C)C | 1.59% (inactive) | 3.59% | –
O=C(O)c1cc2cc(F)ccc2[nH]1 | 6.42% (inactive) | 4.46% | –
Cc1ccc2c(c1)C(N1CCN(C)CC1)=Nc1cccnc1N2 | -9.21% (inactive) | 3.55% | –
CCCCCCCCCCC/C=C\C(C)(C)/C=C\CCCC(=O)O | 0.72% (inactive) | 3.47% | –
N[C@H](C(=O)O)[C@H]1C[C@@H]1C(=O)O | 9.82% (inactive) | 2.9% | –
Cc1nc(N=Nc2cc(S(=O)(=O)O)c3cc([N+](=O)[O-])cc(S(=O)(=O)O)c3c2)c(COP(=O)(O)O)c(C=O)c1O | -0.238% (inactive) | -14.8% | –
CC(C)(C)c1ccc(/C=C/C(=O)Nc2ccc3c(c2)OCCO3)cc1 | – | -12.9% | 10.3 µM (active)
Cc1ccccc1/C=C/C1=NCCN1 | 4.41% (inactive) | -20.2% | –
NCCCNCCCCNCCCN | 14.8% (inactive) | -11.3% | –
CC(C)C[C@H](NC(=O)[C@H](O)[C@H](N)Cc1ccccc1)C(=O)O | -0.67% (inactive) | 5.98% | –
NCC(O)C1CCCCCCC1 (stereo not given) | -15.3% (inactive) | 3.56% | –
CC(C)[C@@H]1CC[C@@H](C)C[C@@H]1P(=O)(c1ccccc1)c1ccccc1 | 6.22% (inactive) | -1.08% | –
N=C(N)SCCc1cnc[nH]1 | 38% (inactive) | -8.6% | –
NC(Cc1cccc(-c2ccccc2CP(=O)(O)O)c1)C(=O)O (stereo not given) | -7.45% (inactive) | 0.913% | –
C=CC[C@H](N)C(=O)O | 2.56% (inactive) | -2.69% | –
